Publication PMC12864922, “TDP-43 directly inhibits mRNA accumulation in neurites through modulation of mRNA stability”
Substitutions are numbered along the chain they refer to. Whole data set: some 9,900 sequences, median “r (bound/input frequency ratio)” near 0.7, cut for the highest 2% near 6.5. Shown is part of a subset that was picked to be rich in the highest values.

B1: ENSMUSG00000031028.294|Tub|205:209 (ssRNA)
RNA: GGGAGUUCUACAGUCCGACGAUCGCUUCGAUAUCCGCAUGCUAUAGAUUUCCCAGGUUGGACACUCGACGAAAGGCACACCUGCUGCAGCAGGUUCUGACACACCUGAGCCAUACAUUGCCAUCAGAGAACCCUCAGCGAGGUAGCCUUUGUUUACAGUCUAGUUUCUAGAGGGCAGUAGGACUUCCAUGCUGGGGCUGGCCUAUCUCCUGAUGAAAGAUUACAGUGCCAUCUCCUUCCCAUAGUUCACACACUGCCCUCCCUCCCUGACUUUAUAGGGAGAAAUCUCCUGACAUUAGAGGUGCUCUUGCGGUCGCACUAGUGUGGAAUUCUCGGGUGUCAAGG
B2: ENSMUSG00000032194.156|Kank2|226:232 (ssRNA)
RNA: GGGAGUUCUACAGUCCGACGAUCGCUUCGAUAUCCGCAUGCUAAAAAAAGAAAAAAGGCCAUUCCGGAGUGACUCCCAGCAUCACAGCCCAGAACCUCCUCCUCAAAGGAGAGUAAACAGAGACUGUGAUACUGACCAAGUACAGGCGCUCGCUAUGAAGCCCAUAUGUUCCUGAUUAAGAGCUGGCUGGCCUCAGAGCACUCCCAGAACUAGCUUAAAGUGACAGGCUUUGCUGAAAUCCAAAGGGACAAAAGAGUAGUUUUAUGUUACACACAUUGUUUUUAAUGCCCUGGAGCUCCUGCUCUCUUGCGGUCGCACUAGUGUGGAAUUCUCGGGUGUCAAGG
B3: ENSMUSG00000061578.741|Ksr2 (ssRNA)
RNA: GGGAGUUCUACAGUCCGACGAUCGCUUCGAUAUCCGCAUGCUAUUUAAAUACCUGCUGCAGGCCUCCCAUCUCUGGCUCUUUGUUUCCACUCUGGCCCAAGUUUGAGUCUCCAUAUGGGCCCUUCCUGUCCUCAUGCCCUGCCUGUCUUCAUUCCACCCAUCCACCCUCCUAAGGAUUGGUCUUGUUCCGAGAGUGAUCCUGGUAACGCCAAGCCUCCCUCUGCCCCUGUGUUGGCUUCUGUGACGGACUACCACACACCAAGAGGUUUUUCACAGUGAAGAUGUAUGCUCUCACCAUCCUACCUCUUGCGGUCGCACUAGUGUGGAAUUCUCGGGUGUCAAGG
B4: ENSMUSG00000061578.701|Ksr2|49:53 (ssRNA)
RNA: GGGAGUUCUACAGUCCGACGAUCGCUUCGAUAUCCGCAUGCUAUACUCCCAGAUCUGGGGUGAUCUCUUGAGGUGCCUUCCUGUAGUCUCUACACACAUCUUCUUCUAAGACCACUAAUAACACCGCCUUUCUCCUUGAUCCGGGCCUCAGACCUCUUCAGAGAUUCUUUCUCUGAAUGUACGUGGGGGACUCCAACAGAUGUUGGGAGAAGACUCAAUAUGAGCAUACGGGGUCAUUGUUCAAUCCUGUAUCAAGACCUUGGAGUUGUCUAAGGCUGUGGGUUUUAAAUACCUGCUGCAGGCCUCUUGCGGUCGCACUAGUGUGGAAUUCUCGGGUGUCAAGG
B5: ENSMUSG00000061578.1464|Ksr2 (ssRNA)
RNA: GGGAGUUCUACAGUCCGACGAUCGCUUCGAUAUCCGCAUGCUAGGUAGAUAGGUAUAUGAAUGAAUGGAUGAAUGGAUGGGUGAAUGGAUGGAUAGGUAUGUGAAUAAAUGGAUGGAUGGAUGGAUUGAUUUGUGAAUGAAUGGAUGAAUGGAUGGGUAGGUGGGUGGAUGCAUAGGCAAGUAGAUGAAUGAAUAUGUGGGUAGAAGGGUGAGUGGGUGGAUGAAUGGAUGGAUAGGUUGGUAGGUUAAUGUAUUCGUGGAUGGGUGAAUGGAUGGAUGGAUAGAUAGAUGGGAAGGUGGAUGCUCUUGCGGUCGCACUAGUGUGGAAUUCUCGGGUGUCAAGG
B6: ENSMUSG00000061578.1461|Ksr2|72:76 (ssRNA)
RNA: GGGAGUUCUACAGUCCGACGAUCGCUUCGAUAUCCGCAUGCUAUGAAUGGAUGGGUAGGUGGGUAGAUAGGUAUAUGAAUGAAUGGAUGAAUGGAUGGGUGAAUGGAUGGAUAGCAUACUGAAUAAAUGGAUGGAUGGAUGGAUUGAUUUGUGAAUGAAUGGAUGAAUGGAUGGGUAGGUGGGUGGAUGCAUAGGCAAGUAGAUGAAUGAAUAUGUGGGUAGAAGGGUGAGUGGGUGGAUGAAUGGAUGGAUAGGUUGGUAGGUUAAUGUAUUCGUGGAUGGGUGAAUGGAUGGAUGGAUAGACUCUUGCGGUCGCACUAGUGUGGAAUUCUCGGGUGUCAAGG
B7: ENSMUSG00000061578.1464|Ksr2|54:58 (ssRNA)
RNA: B5 RNA with G97C, U98A, A99U, U100A, G101C
B8: ENSMUSG00000061578.1458|Ksr2|90:94 (ssRNA)
RNA: GGGAGUUCUACAGUCCGACGAUCGCUUCGAUAUCCGCAUGCUAGAAUGAAUGGAUGAUGGAUGAAUGGAUGGGUAGGUGGGUAGAUAGGUAUAUGAAUGAAUGGAUGAAUGGAUGGGUGAAUGGAUGGAUAGCAUACUGAAUAAAUGGAUGGAUGGAUGGAUUGAUUUGUGAAUGAAUGGAUGAAUGGAUGGGUAGGUGGGUGGAUGCAUAGGCAAGUAGAUGAAUGAAUAUGUGGGUAGAAGGGUGAGUGGGUGGAUGAAUGGAUGGAUAGGUUGGUAGGUUAAUGUAUUCGUGGAUGGGUGCUCUUGCGGUCGCACUAGUGUGGAAUUCUCGGGUGUCAAGG
B9: ENSMUSG00000061578.1457|Ksr2|1:5;96:100 (ssRNA)
RNA: GGGAGUUCUACAGUCCGACGAUCGCUUCGAUAUCCGCAUGCUACAUACUGAAUGAAUGGAUGAUGGAUGAAUGGAUGGGUAGGUGGGUAGAUAGGUAUAUGAAUGAAUGGAUGAAUGGAUGGGUGAAUGGAUGGAUAGCAUACUGAAUAAAUGGAUGGAUGGAUGGAUUGAUUUGUGAAUGAAUGGAUGAAUGGAUGGGUAGGUGGGUGGAUGCAUAGGCAAGUAGAUGAAUGAAUAUGUGGGUAGAAGGGUGAGUGGGUGGAUGAAUGGAUGGAUAGGUUGGUAGGUUAAUGUAUUCGUGGACUCUUGCGGUCGCACUAGUGUGGAAUUCUCGGGUGUCAAGG
B10: ENSMUSG00000061578.1460|Ksr2|78:82 (ssRNA)
RNA: GGGAGUUCUACAGUCCGACGAUCGCUUCGAUAUCCGCAUGCUAGAUGGAUGAAUGGAUGGGUAGGUGGGUAGAUAGGUAUAUGAAUGAAUGGAUGAAUGGAUGGGUGAAUGGAUGGAUAGCAUACUGAAUAAAUGGAUGGAUGGAUGGAUUGAUUUGUGAAUGAAUGGAUGAAUGGAUGGGUAGGUGGGUGGAUGCAUAGGCAAGUAGAUGAAUGAAUAUGUGGGUAGAAGGGUGAGUGGGUGGAUGAAUGGAUGGAUAGGUUGGUAGGUUAAUGUAUUCGUGGAUGGGUGAAUGGAUGGAUGCUCUUGCGGUCGCACUAGUGUGGAAUUCUCGGGUGUCAAGG

target: TDP-43 (Homo sapiens, UniProt Q13148 1-414); assay: RNA Bind-n-Seq with designed 260-mer pool; 25 mM Tris-HCl, 150 mM KCl, 3 mM MgCl2, BSA (printed 500 mg/mL), 20 units/mL SUPERase IN; pH not stated; 500 nM RNA pool, 1 h, 4 C; TDP-43 5, 50, 500 nM; high values mean tight binding; conditions: protein: recombinant; tags: SBP (GST cleaved off with PreScission; pGEX-GST-SBP)
Procedure, shortened: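 An in vitro-transcribed pool of 260-nt 3′ UTR oligos (500 nM) was incubated for 1 h at 4 °C with recombinant SBP-tagged TDP-43 at 5, 50 or 500 nM held on streptavidin beads. The buffer contained 25 mM Tris-HCl, 150 mM KCl, 3 mM MgCl2, BSA and SUPERase IN. Biotin-eluted bound RNA was sequenced, and binding, R, is each oligo's normalized read abundance in the bound sample over that in input.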

Chain of TDP-43 (Q13148 whole entry): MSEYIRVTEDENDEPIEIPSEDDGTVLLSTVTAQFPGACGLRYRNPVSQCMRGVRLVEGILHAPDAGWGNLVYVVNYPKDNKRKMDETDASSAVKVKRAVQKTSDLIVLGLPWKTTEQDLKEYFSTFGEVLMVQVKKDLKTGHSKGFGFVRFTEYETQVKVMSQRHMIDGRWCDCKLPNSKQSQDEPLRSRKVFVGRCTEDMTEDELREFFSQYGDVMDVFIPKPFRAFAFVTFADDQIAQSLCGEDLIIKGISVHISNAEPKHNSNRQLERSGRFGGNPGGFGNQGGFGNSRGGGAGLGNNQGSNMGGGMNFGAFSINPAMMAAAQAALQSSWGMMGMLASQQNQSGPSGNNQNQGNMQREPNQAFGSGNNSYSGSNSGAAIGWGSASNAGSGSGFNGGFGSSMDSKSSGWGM

Binder	binding signal
B1	0.471 R (bound/input frequency ratio)
B2	0.257 R (bound/input frequency ratio)
B3	2.01 R (bound/input frequency ratio)
B4	0.26 R (bound/input frequency ratio)
B5	5.55 R (bound/input frequency ratio)
B6	4.58 R (bound/input frequency ratio)
B7	7.9 R (bound/input frequency ratio)
B8	6.91 R (bound/input frequency ratio)
B9	5.06 R (bound/input frequency ratio)
B10	5.37 R (bound/input frequency ratio)
